The results in this text go back to PubChem BioAssay (EPA / NIEHS).

SMILES strings stand for the structures. Inconclusive results are not listed. The source made the active and inactive calls. Rule for the calls, unless noted: active = hit-call score of the fitted dose curve at least 0.9, where 1 is the maximum; inactive = score below 0.9.

In experiment [1] the target is Peroxisome proliferator-activated receptor gamma (Homo sapiens) (UniProt P37231). The experiment can be described thus: ATG_PPARg_TRANS: Attagene TRANS-FACTORIAL HepG2 Assay for human Peroxisome Proliferator-activated Receptor-gamma (PPARg) (AID 2283007; active = hit-call score of the fitted dose curve at least 0.9, where 1 is the maximum). The gist of the method: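 HepG2 cells are transiently transfected with GAL4-UAS reporter units driven by chimeric NR-Gal4 fusions and dosed for 24 h. Reporter mRNA is quantified by RT-PCR, 6-FAM labelling, HpaI digestion and capillary electrophoresis. Induction is scored against DMSO.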

A short description of experiment [2]: BSK_3C_Proliferation: Cell Proliferation Assessment in the BioMAP Diversity Plus: 3C Assay (AID 2283006).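 For AC50: potency may reflect either rise or fall in cell number versus DMSO.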 As to conditions: primary human endothelial cells (HUVEC). The gist of the method: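 Proliferation as total protein: sulforhodamine B (0.1%) stain of TCA-fixed subconfluent human umbilical vein endothelial cells, absorbance 560 nm, 48 h after dosing. Activity fitted in both directions against DMSO baseline.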

Experiment [3] concerns the target Nuclear receptor subfamily 1 group I member 2 (Homo sapiens) (UniProt O75469). Nature of the experiment: ATG_PXR_TRANS: Attagene TRANS-FACTORIAL HepG2 Assay for human Pregnane X Receptor (PXR) (AID 2283008; active = hit-call score of the fitted dose curve at least 0.9, where 1 is the maximum). The gist of the method:
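HepG2 transfected (FuGene 6) with GAL4-UAS reporter units + PXR-Gal4 chimera; dosed 24 h. Total RNA → oligo(dT) RT → PCR → 6-FAM primer extension → HpaI cut → CE. Gain-of-signal vs DMSO.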

The target in experiment [4] is Retinoic acid receptor RXR-alpha (Homo sapiens) (UniProt P19793). The experiment can be described thus: ATG_RXRa_TRANS: Attagene TRANS-FACTORIAL HepG2 Assay for human Retinoid X Receptor alpha (RXRa) (AID 2283012; active = hit-call score of the fitted dose curve at least 0.9, where 1 is the maximum). The gist of the method:
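TRANS format reporting activity of exogenous RXRa-Gal4 chimera in transiently transfected HepG2, 24 h exposure. Reporter transcripts quantified by RT-PCR with capillary electrophoresis, with gain of signal scored relative to DMSO.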

Experiment [5] deals with human Retinoid X Receptor beta (RXRb), RXRB (gene 6257) (UniProt P28702). The experiment can be described thus: ATG_RXRb_TRANS: Attagene TRANS-FACTORIAL HepG2 Assay for human Retinoid X Receptor beta (RXRb) (AID 2283013; active = hit-call score of the fitted dose curve at least 0.9, where 1 is the maximum). The gist of the method:
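Readout is reporter transcript induction after 24 h dosing. It is measured by RT-PCR of total RNA followed by fluorescent capillary electrophoresis. HepG2 liver cells carry transfected multiple reporter units driven by an exogenous RXRb-Gal4 fusion; activity is relative to DMSO.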

Read-out in experiment [6]: E-selectin (Homo sapiens) (UniProt P16581)
Nature of the experiment: BSK_3C_Eselectin: BioMAP Diversity Plus: 3C Assay for Eselectin Biomarker Activity (AID 2283015).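 For outcome: cell surface E-selectin protein quantified by ELISA 24 h after dosing.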 As to conditions: primary human endothelial cells (HUVEC); actives raise or lower the signal. The gist of the method: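 Endpoint derived by bidirectional fitting against DMSO vehicle; signal is ELISA-detected E-selectin from primary HUVEC at 24 h post-dosing, with parallel SRB staining (0.1% SRB, 560 nm) flagging cytotoxicity.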

Read-out in experiment [7]: Interleukin-1 alpha (IL1a), IL1A (gene 3552)
The experiment can be described thus: BSK_BE3C_IL1a: BioMAP Diversity Plus: BE3C Assay for Interleukin-1 alpha (IL1a) Biomarker Activity (AID 2283016). As to conditions: primary human bronchial epithelial cells; actives raise or lower the signal. Put shortly:
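IL-1a measured by ELISA after 24 h treatment of human primary bronchial epithelial cells, with gain or loss of signal fitted versus DMSO. Parallel cultures stained with SRB gauge overt cytotoxicity.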

Read-out in experiment [8]: Monocyte Chemoattractant Protein-1 (MCP1), CCL2 (gene 6347)
Nature of the experiment: BSK_3C_MCP1: BioMAP Diversity Plus: 3C Assay for Monocyte Chemoattractant Protein-1 (MCP1) Biomarker Activity (AID 2283017). As to conditions: primary human endothelial cells (HUVEC); actives raise or lower the signal. Put shortly: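 Using human vascular primary endothelium, researchers measured MCP-1 by ELISA 24 h after treatment, with DMSO serving as negative control for bidirectional fitting.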

Read-out in experiment [9]: Monocyte Chemoattractant Protein-1 (MCP1), CCL2 (gene 6347)
Nature of the experiment: BSK_4H_MCP1: BioMAP Diversity Plus: 4H Assay for Monocyte Chemoattractant Protein-1 (MCP1) Biomarker Activity (AID 2283018). As to conditions: primary human endothelial cells (HUVEC); actives raise or lower the signal. Put shortly:
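ELISA of MCP-1 (CCL2) 24 h after chemical dosing of HUVEC in the BioMAP 4H system. Gain or loss versus DMSO fitted; parallel SRB staining (560 nm) tracked overt cytotoxicity.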

Read-out in experiment [10]: Human Leukocyte Antigen - DR isotype (HLADR), HLA-DRA (gene 3122)
Nature of the experiment: BSK_3C_HLADR: BioMAP Diversity Plus: 3C Assay for Human Leukocyte Antigen - DR isotype (HLADR) Biomarker Activity (AID 2283019).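 For outcome: ELISA of cell-surface HLA-DR on HUVEC 24 h after dosing.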 As to conditions: primary human endothelial cells (HUVEC); actives raise or lower the signal. Put shortly:
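Compound added to primary HUVEC cultures, 24 h incubation, then HLA-DR determined by ELISA; endpoint derived by bidirectional fitting relative to DMSO negative control.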

Experiment [11] addresses human Vitamin D Receptor (VDR), VDR (gene 7421) (UniProt P11473). The experiment can be described thus: ATG_VDR_TRANS: Attagene TRANS-FACTORIAL HepG2 Assay for human Vitamin D Receptor (VDR) (AID 2283022; active = hit-call score of the fitted dose curve at least 0.9, where 1 is the maximum). Put shortly:
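Multiplexed TRANS reporter in HepG2; 24 h treatment; reporter mRNA by RT-PCR plus capillary electrophoresis; upregulation scored relative to DMSO.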

A short description of experiment [12]: BSK_3C_SRB: Viability Assessment in the BioMAP Diversity Plus: 3C Assay (AID 2283023).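 Note: cells read 24 h after compound dosing; fitted both ways against DMSO so a hit may be signal rise or drop.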 As to conditions: primary human endothelial cells (HUVEC). The gist of the method:
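Overt cytotoxicity is gauged in parallel confluent HUVEC cultures by SRB total-protein staining at the time of biomarker measurement, 24 h after dosing. Gain or loss of signal is fitted versus DMSO.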

Experiment [13] concerns the target human Thyroid Receptor alpha (THRa1), THRA (gene 7067) (UniProt P10827). Nature of the experiment: ATG_THRa1_TRANS: Attagene TRANS-FACTORIAL HepG2 Assay for human Thyroid Receptor alpha (THRa1) (AID 2283014; active = hit-call score of the fitted dose curve at least 0.9, where 1 is the maximum). Put shortly: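 Measured here is mRNA from a GAL4-UAS reporter in transfected HepG2 cells carrying a Gal4-fused receptor, 24 h post-dose. DMSO served as negative control and baseline.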

Read-out in experiment [14]: Interleukin-8 (IL8), CXCL8 (gene 3576)
The experiment can be described thus: BSK_3C_IL8: BioMAP Diversity Plus: 3C Assay for Interleukin-8 (IL8) Biomarker Activity (AID 2283020). As to conditions: primary human endothelial cells (HUVEC); actives raise or lower the signal. The gist of the method:
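IL-8 was measured by ELISA in HUVEC cultures 24 h after chemical dosing, with gain or loss of signal fitted relative to DMSO. Parallel SRB total-protein staining tracked overt cytotoxicity.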

In experiment [15] the target is human RAR-related Orphan Receptor beta (RORb), RORB (gene 6096) (UniProt Q92753). The experiment can be described thus: ATG_RORb_TRANS: Attagene TRANS-FACTORIAL HepG2 Assay for human RAR-related Orphan Receptor beta (RORb) (AID 2283010; active = hit-call score of the fitted dose curve at least 0.9, where 1 is the maximum). The gist of the method: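 Read-out is reporter mRNA induction, quantified by RT-PCR with fluorescent capillary electrophoresis, 24 h post-dose in transiently transfected HepG2 expressing exogenous NR-Gal4 chimera. Activity fitted upward versus DMSO.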

The target in experiment [16] is human RAR-related Orphan Receptor gamma (RORg), RORC (gene 6097) (UniProt P51449). Nature of the experiment: ATG_RORg_TRANS: Attagene TRANS-FACTORIAL HepG2 Assay for human RAR-related Orphan Receptor gamma (RORg) (AID 2283011; active = hit-call score of the fitted dose curve at least 0.9, where 1 is the maximum). Put shortly:
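Chimeric RORg-Gal4 transactivation in transfected HepG2; 24 h exposure; RT-PCR/capillary electrophoresis readout of reporter mRNA, DMSO baseline.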

Read-out in experiment [17]: Monokine induced gamma interferon (MIG), CXCL9 (gene 4283)
Nature of the experiment: BSK_3C_MIG: BioMAP Diversity Plus: 3C Assay for Monokine induced gamma interferon (MIG) Biomarker Activity (AID 2283021).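 For AC50: MIG protein level measured by immunoassay in the treated endothelial cultures.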 As to conditions: primary human endothelial cells (HUVEC); actives raise or lower the signal. Put shortly:
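ELISA measurement of MIG in human umbilical vein endothelial cells 24 h after treatment. Cytotoxicity tracked by SRB staining in parallel cultures; gain or loss of signal fitted relative to DMSO.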

human Vitamin D Receptor (VDR), VDR (gene 7421), sequence (P11473 whole entry, looked up): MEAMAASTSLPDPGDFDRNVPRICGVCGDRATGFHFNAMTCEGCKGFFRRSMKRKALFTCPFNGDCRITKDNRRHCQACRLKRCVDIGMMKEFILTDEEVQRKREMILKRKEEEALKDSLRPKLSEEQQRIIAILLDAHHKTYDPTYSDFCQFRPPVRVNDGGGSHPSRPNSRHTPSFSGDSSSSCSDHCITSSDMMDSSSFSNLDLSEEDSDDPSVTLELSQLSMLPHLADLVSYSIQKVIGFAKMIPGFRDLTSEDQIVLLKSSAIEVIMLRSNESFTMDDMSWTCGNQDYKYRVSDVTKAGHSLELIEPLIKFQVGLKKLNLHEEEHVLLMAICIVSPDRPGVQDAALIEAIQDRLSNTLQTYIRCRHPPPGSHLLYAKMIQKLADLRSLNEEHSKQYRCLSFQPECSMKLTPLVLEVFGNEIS
human RAR-related Orphan Receptor beta (RORb), RORB (gene 6096), sequence (Q92753 whole entry, looked up, the tested form may be a part): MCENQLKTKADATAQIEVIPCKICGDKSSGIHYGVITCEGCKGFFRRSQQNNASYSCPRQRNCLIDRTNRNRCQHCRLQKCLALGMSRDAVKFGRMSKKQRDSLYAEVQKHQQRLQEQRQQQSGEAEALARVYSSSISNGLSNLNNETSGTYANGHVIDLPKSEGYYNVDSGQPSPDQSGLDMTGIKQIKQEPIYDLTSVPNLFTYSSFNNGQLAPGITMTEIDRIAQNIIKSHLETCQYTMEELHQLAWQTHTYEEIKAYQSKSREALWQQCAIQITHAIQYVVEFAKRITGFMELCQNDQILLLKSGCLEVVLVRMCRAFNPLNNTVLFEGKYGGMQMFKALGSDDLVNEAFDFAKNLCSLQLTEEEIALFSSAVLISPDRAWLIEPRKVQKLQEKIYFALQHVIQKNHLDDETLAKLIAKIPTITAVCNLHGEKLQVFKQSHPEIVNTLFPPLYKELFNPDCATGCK
human Thyroid Receptor alpha (THRa1), THRA (gene 7067), sequence (P10827 whole entry, looked up, the tested form may be a part): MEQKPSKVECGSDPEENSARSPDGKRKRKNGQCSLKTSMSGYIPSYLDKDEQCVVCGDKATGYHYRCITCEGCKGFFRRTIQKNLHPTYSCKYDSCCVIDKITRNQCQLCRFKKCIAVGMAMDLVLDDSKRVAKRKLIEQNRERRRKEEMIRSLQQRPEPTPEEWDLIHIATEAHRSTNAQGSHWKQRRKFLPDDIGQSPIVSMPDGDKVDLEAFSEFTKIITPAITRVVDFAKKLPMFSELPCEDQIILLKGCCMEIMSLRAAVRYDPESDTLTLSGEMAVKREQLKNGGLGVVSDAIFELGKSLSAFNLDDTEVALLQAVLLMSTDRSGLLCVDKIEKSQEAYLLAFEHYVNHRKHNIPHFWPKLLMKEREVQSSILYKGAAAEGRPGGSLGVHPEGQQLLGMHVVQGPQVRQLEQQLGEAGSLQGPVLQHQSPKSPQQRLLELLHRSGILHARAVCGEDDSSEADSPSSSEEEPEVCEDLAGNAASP
Retinoic acid receptor RXR-alpha (Homo sapiens), sequence (P19793 whole entry, looked up, the tested form may be a part): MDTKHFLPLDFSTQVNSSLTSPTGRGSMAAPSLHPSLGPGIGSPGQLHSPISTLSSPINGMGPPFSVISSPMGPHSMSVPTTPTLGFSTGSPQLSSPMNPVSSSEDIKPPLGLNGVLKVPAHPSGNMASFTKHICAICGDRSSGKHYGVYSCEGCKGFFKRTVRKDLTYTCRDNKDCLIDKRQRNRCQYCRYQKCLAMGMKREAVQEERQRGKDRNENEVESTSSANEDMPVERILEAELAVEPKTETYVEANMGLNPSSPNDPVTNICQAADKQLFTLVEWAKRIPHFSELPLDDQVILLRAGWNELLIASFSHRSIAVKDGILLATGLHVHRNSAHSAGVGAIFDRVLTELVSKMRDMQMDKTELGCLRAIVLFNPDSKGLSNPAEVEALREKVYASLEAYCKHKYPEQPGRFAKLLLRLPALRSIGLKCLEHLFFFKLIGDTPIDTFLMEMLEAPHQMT
E-selectin (Homo sapiens), sequence (P16581 whole entry, looked up): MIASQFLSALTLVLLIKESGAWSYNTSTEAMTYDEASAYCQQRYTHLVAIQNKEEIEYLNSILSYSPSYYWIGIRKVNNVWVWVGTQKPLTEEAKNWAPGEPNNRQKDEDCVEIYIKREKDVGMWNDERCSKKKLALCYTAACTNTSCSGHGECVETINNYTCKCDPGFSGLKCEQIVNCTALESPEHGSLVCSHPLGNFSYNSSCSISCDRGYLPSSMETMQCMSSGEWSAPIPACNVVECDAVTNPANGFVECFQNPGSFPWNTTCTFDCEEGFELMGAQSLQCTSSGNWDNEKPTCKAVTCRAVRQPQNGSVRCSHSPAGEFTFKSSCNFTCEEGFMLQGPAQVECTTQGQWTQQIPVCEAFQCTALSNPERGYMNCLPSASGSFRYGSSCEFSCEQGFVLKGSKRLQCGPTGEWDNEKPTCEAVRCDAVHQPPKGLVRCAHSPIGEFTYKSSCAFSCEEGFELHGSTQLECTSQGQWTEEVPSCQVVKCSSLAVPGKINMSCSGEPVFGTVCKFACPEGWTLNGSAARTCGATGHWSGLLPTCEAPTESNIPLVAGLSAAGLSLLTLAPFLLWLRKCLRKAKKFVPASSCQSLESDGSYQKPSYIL
Nuclear receptor subfamily 1 group I member 2 (Homo sapiens), sequence (O75469 whole entry, looked up, the tested form may be a part): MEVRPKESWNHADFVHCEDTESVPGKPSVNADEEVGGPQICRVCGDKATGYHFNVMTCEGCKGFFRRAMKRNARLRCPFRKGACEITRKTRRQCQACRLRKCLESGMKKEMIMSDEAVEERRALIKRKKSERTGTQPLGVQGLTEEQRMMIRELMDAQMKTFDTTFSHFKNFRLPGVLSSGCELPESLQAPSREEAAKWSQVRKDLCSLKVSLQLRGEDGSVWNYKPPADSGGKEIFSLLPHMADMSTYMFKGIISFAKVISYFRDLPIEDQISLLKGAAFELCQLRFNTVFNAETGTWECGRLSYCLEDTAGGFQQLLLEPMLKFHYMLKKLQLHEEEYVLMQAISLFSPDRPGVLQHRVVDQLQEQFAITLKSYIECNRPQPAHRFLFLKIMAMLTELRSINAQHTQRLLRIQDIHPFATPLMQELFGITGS
human Retinoid X Receptor beta (RXRb), RXRB (gene 6257), sequence (P28702 whole entry, looked up, the tested form may be a part): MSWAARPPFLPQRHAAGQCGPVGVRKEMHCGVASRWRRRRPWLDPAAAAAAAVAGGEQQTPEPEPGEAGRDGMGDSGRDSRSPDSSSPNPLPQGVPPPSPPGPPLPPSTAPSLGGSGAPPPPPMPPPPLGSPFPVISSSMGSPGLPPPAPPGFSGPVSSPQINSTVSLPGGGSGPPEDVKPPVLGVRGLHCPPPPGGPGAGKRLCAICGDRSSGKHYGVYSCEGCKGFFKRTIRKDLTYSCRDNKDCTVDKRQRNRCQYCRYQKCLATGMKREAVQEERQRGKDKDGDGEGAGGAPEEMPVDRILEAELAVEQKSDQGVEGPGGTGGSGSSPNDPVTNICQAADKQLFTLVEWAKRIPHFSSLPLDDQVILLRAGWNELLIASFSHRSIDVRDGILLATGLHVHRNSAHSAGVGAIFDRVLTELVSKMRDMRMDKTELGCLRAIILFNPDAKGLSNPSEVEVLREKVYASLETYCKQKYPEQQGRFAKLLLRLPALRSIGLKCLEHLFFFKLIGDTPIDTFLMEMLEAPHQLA
Peroxisome proliferator-activated receptor gamma (Homo sapiens), sequence (P37231 whole entry, looked up, the tested form may be a part): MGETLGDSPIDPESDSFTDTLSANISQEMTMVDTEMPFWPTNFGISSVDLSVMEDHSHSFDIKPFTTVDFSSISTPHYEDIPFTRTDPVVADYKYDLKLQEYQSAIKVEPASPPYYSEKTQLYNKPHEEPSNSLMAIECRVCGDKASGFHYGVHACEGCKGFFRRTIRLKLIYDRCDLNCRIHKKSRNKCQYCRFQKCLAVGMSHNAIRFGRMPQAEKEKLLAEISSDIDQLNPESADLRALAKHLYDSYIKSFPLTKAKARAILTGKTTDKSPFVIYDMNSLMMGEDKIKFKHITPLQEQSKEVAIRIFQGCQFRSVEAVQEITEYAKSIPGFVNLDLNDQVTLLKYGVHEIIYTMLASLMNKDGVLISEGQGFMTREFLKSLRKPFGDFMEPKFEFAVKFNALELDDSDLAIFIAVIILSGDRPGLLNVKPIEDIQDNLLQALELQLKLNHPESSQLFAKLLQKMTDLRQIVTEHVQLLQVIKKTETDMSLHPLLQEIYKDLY
human RAR-related Orphan Receptor gamma (RORg), RORC (gene 6097), sequence (P51449 whole entry, looked up, the tested form may be a part): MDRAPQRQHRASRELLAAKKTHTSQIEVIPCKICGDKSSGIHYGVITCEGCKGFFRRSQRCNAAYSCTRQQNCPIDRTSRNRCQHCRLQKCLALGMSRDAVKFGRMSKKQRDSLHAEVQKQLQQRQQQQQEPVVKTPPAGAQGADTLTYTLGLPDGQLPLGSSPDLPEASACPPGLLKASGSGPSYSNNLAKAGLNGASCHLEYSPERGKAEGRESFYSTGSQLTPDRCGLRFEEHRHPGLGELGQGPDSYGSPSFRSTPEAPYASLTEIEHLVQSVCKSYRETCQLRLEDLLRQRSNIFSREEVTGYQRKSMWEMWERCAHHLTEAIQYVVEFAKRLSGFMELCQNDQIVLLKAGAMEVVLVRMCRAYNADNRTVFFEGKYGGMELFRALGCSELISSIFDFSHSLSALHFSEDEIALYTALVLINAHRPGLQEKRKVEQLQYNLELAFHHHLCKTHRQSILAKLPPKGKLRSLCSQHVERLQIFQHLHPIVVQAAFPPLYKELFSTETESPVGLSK

With `CC(=[OH+])/C=C(/C)[O-].CC(=[OH+])/C=C(/C)[O-].CC(=[OH+])/C=C(/C)[O-].[Fe]`, the call in experiment [1] was inactive.
With `C=C(C)C(=O)[O][Sn]([CH2]CCC)([CH2]CCC)[CH2]CCC`, the AC50 (usually the concentration giving half of the maximal activity seen) in experiment [2] was 0.148 µM (active); in experiment [3], 0.286 µM (active); in experiment [4], 3.48 nM (active); in experiment [5] it was 0.0323 µM (active); in experiment [6] it was 0.148 µM (active); in [7], 148 nM (active). Besides, the AC50 in experiment [8] was 0.46 µM (active); in experiment [9], 663 nM (active); in experiment [10] it was 0.233 µM (active); in experiment [12] it was 148 nM (active). Besides, the call in [11] was inactive.
Turning to `CCNc1nc(NC(C)(C)C)nc(SC)n1`, the outcome in experiment [2], in experiment [13], in experiment [6], in experiment [7], in experiment [8] and in experiment [9] was inactive. The outcome in [14], in experiment [11] and in experiment [12] was inactive. Moreover, the half-maximal activity concentration (AC50) in experiment [3] was 2.02 µM (active); in experiment [5], 15.5 µM (active); in experiment [10] it was 20 µM (active).
Consider `CC(=O)OC(c1ccccc1)C(Cl)(Cl)Cl` (stereo unspecified), for which the result in [2], in experiment [4], in experiment [13], in experiment [6], in [7] and in experiment [8] was inactive. In addition, the result in experiment [9], in [10], in experiment [14] and in [12] was inactive. For the same molecule, the AC50 in [3] was 59 µM (active).
For the molecule `ClC1(Cl)C2(Cl)C3(Cl)C4(Cl)C(Cl)(Cl)C5(Cl)C3(Cl)C1(Cl)C5(Cl)C24Cl` (stereo unspecified), the outcome in [2], in experiment [3], in experiment [15], in [6], in experiment [7] and in experiment [8] was inactive. Further, the result in [9], in experiment [10], in [11] and in experiment [12] was inactive.
As to `CC(C)(C)c1cc(O)ccc1O`, the AC50 in experiment [2] is 9.85 µM (active); in [3], 3.34 µM (active); in [6], 31.8 µM (active); in experiment [8] it was 35.2 µM (active); in experiment [10], 32.4 µM (active); in experiment [17], 37 µM (active). Further, the molecule was classed as inactive in experiment [16], in [7], in [9] and in [12].
As to `Oc1cccc2cccnc12`, the AC50 is 4.78 µM (active) in experiment [2], 20 µM (active) in experiment [6], 5350 nM (active) in [7] and 4.97 µM (active) in experiment [10]. Further, the result in [3], in [15], in [4], in experiment [13], in experiment [8] and in experiment [9] was inactive. For the same molecule, the outcome in experiment [17], in [11] and in [12] was inactive.
As for `COC(=O)Cc1ccccc1`, the result in [2], in experiment [3], in experiment [15], in [4], in [6] and in experiment [7] was inactive. The result in experiment [8], in experiment [9], in [10], in experiment [14], in [17] and in experiment [11] was inactive. For the same molecule, the result in [12] was inactive.
